The text below walks through data of the supplement of paper PMC10127200.

Structures can show the parent of a compound that is named as a salt.

The subject of the assay is HEPG2. Nature of the assay: Euclidean distance of Cell Painting phenotypic profile (signed KS, 77 features) to DMSO centroid (dimensionless distance); higher = stronger phenotypic change vs DMSO (phenoactivity). As to conditions: 48 h; 5 or 10 uM (library dependent). The gist of the method: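 Five cancer lines and a healthy fibroblast line received library compounds at 10 or 5 uM (library-dependent, 0.1% DMSO final) for 48 h. Stained cells were imaged confocally at 20X (9 fields/well). Harmony extracted 77 features, each scored as a signed Kolmogorov-Smirnov statistic against same-plate vehicle wells. Profiles were plate-position corrected, correlation-weighted and replicate-averaged at the top dose. Phenoactivity is the Euclidean distance from each profile to the median vehicle profile.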
`CN1c2ccccc2C(NCCCCCCC(=O)O)c2ccc(Cl)cc2S1(=O)=O` (stereo not given) [Tianeptine sodium] gave an Euclidean distance of 0.471. Regarding `CC(C)=CCOc1c2occc2cc2ccc(=O)oc12` [Imperatorin], the Euclidean distance was 0.503. Consider `Cc1cccc(C)c1NC1=NCCCS1` [Xylazine], for which the Euclidean distance came to 0.887. As for `CC(C)NCC(O)c1ccccc1Cl` (stereo not given) [Clorprenaline HCl], the figure is 0.405. In turn, `CCC1(c2cccc(O)c2)CCCCN(C)C1` (stereo not given) [Meptazinol HCl] had an Euclidean distance of 0.404. In the case of `C[C@@H]1CC[C@@]2(OC1)O[C@H]1C[C@H]3[C@@H]4CC=C5C[C@@H](O[C@@H]6O[C@H](CO)[C@@H](O[C@@H]7O[C@@H](C)[C@H](O)[C@@H](O)[C@H]7O)[C@H](O)[C@H]6O[C@@H]6O[C@@H](C)[C@H](O)[C@@H](O)[C@H]6O)CC[C@]5(C)[C@H]4CC[C@]3(C)[C@H]1[C@@H]2C` [Dioscin], the Euclidean distance is 1.15. For `COc1ccc(OC)c(C(O)C(C)N)c1` (stereo not given) [Methoxamine HCl], the Euclidean distance amounted to 0.595.

Compound `C#C[C@]1(OC(=O)CCCCCC)CC[C@H]2[C@@H]3CCC4=CC(=O)CC[C@@H]4[C@H]3CC[C@@]21C` [Norethisterone Enanthate] showed an Euclidean distance of 2.23. The result for `O=C1CCC[C@@H]2[C@H]3CCCN4CCC[C@@H](CN12)[C@@H]34` [(+)-Matrine] reads 0.874. The result for `O=C(NCC1CCOCC1)c1cnc(Nc2ccc(Cl)cc2Cl)nc1C(F)(F)F` reads 1.64; that for `CN1C[C@H](C(=O)N[C@]2(C)O[C@@]3(O)[C@@H]4CCCN4C(=O)[C@H](Cc4ccccc4)N3C2=O)C[C@@H]2c3cccc4[nH]cc(c34)C[C@H]21` [Dihydroergotamine Mesylate], 1.1; that for `C=C1[C@@H](C)[C@H]2[C@H](Cc3ccccc3)NC(=O)[C@]23[C@H](OC(C)=O)/C=C/[C@@](C)(O)C(=O)[C@@H](C)C/C=C/[C@H]3[C@@H]1O` [Cytochalasin D], 2.24. Compound `CCC12C=CCN3CC[C@@]4(c5ccc(OC)cc5N(C)[C@H]4[C@@](O)(C(=O)OC)[C@@H]1OC(C)=O)[C@@H]32` (stereo not given in full) [Vindoline] had an Euclidean distance of 0.607. As for `NCC(O)c1ccc(O)cc1` (stereo not given) [(+.-)-Octopamine HCl], the figure is 0.45; as for `COC(=O)[C@@H](N)CCCNC(=N)N[N+](=O)[O-]`, 0.551; as for `CC[C@@]1(O)C[C@H](O[C@H]2C[C@H](N(C)C)[C@H](O)[C@H](C)O2)c2c(cc3c(c2O)C(=O)c2c(O)cccc2C3=O)[C@H]1C(=O)OC` [Aclacinomycin], 3.76. As for `CCC(COC(=O)c1cc(OC)c(OC)c(OC)c1)(c1ccccc1)N(C)C` (stereo not given) [Trimebutine], the figure is 1.26; as for `CC(C)OC(=O)[C@H](C)N[P@](=O)(CO[C@H](C)Cn1cnc2c(N)ncnc21)Oc1ccccc1` [Tenofovir Alafenamide (GS-7340)], 2.92; as for `Cl[TeH]1(Cl)(Cl)OCCO1.N`, 1.27. The result for `N.N.[Cl][Pt][Cl]` [Cisplatin] reads 1.55; that for `CC(=O)O[C@H]1C[C@@H]2CC[C@@H]3[C@H](CC[C@@]4(C)[C@H]3C[C@H]([N+]3(C)CCCCC3)[C@@H]4OC(C)=O)[C@@]2(C)C[C@@H]1[N+]1(C)CCCCC1` [Pancuronium dibromide], 0.518; that for `CC[N+](C)(CC)CCOC(=O)C(O)(c1ccccc1)c1ccccc1` [Methylbenactyzine Bromide], 0.532.

For `COc1ccc2[nH]cc(CCN)c2c1` [5-Methoxytryptamine], the Euclidean distance is 0.952. On to `O=C(C[S+]([O-])C(c1ccccc1)c1ccccc1)NO` (stereo not given) [Adrafinil], for which the Euclidean distance stood at 0.585.

In turn, `CC(C)(C)c1cc(C=C(C#N)C#N)cc(Br)c1O` yielded an Euclidean distance of 1.39. On to `CC(C)(O)C(Cl)(Cl)Cl` [Chlorobutanol], for which the Euclidean distance worked out at 0.725. The result for `CCOC(=O)c1cncn1[C@H](C)c1ccccc1` [Etomidate] reads 1.08; that for `CC1(C)C(C=C(Cl)Cl)C1C(=O)OCc1cccc(Oc2ccccc2)c1` (stereo not given) [Permethrin], 0.999. On to `CC[C@H](C)[C@@H]([C@@H](CC(=O)N1CCC[C@H]1[C@H](OC)[C@@H](C)C(=O)N[C@H](C)[C@@H](O)c1ccccc1)OC)N(C)C(=O)[C@@H](NC(=O)[C@@H](NC)C(C)C)C(C)C` [Monomethyl auristatin E (MMAE)], for which the Euclidean distance is 3.85.

Compound `O=c1[nH]c2ccccc2n1CCCN1CCC(n2c(=O)[nH]c3cc(Cl)ccc32)CC1` [Domperidone] yielded an Euclidean distance of 0.776. As for `Fc1cc(F)c2c(c1)[C@H]1C=CC[C@H]1C(c1cccnc1)N2` (stereo not given in full) [Golgicide A], the figure is 0.802.

With `Nc1ccncc1` [4-Aminopyridine], the Euclidean distance is 0.429. As to `C[C@@H]1[C@H](O)[C@@H](C)/C=C/C=C/CC/C=C/C=C/C=C/C=C/[C@H](O[C@H]2O[C@@H](C)[C@H](O)[C@@H](N)[C@H]2O)C[C@@H]2O[C@](O)(C[C@@H](O)[C@H](O)CC[C@@H](O)C[C@@H](O)C[C@@H](O)CC(=O)O[C@H]1C)C[C@H](O)[C@H]2C(=O)O` [Nystatin (Fungicidin)], the Euclidean distance stood at 1.2. The result for `CN1CCN(c2nc3ccccc3nc2Cl)CC1` reads 0.638; that for `CC(C)(C)[C@]1(O)CC2OC(=O)CC23C(=O)OC2OC(=O)[C@H](O)C231` (stereo not given in full) [Bilobalide], 0.996.
